According to PubChem BioAssay AID493221 (Johns Hopkins Ion Channel Center, 2011):
In all, about 2,400 compounds went through this assay and about 1,700 (71%) were called active.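 Rule for the calls: active = choline transporter activity left, mean of duplicates at 10 µM, below buffer-only control mean minus 3 SD; inactive = the rest.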 So high a share suggests a set chosen from earlier hits. Only a sample is shown.

What follows are compounds tested against High affinity choline transporter 1 (Homo sapiens) (UniProt Q9GZV3) (assay: CHT inhibitors, confirmation, cell-based, membrane potential dye, duplicate (AID 493221)). Conditions: CHT-expressing cells, at 10 µM, LV-to-AA substituted CHT, HEK293 cells.
High affinity choline transporter 1 (Homo sapiens), sequence (Q9GZV3 whole entry, looked up): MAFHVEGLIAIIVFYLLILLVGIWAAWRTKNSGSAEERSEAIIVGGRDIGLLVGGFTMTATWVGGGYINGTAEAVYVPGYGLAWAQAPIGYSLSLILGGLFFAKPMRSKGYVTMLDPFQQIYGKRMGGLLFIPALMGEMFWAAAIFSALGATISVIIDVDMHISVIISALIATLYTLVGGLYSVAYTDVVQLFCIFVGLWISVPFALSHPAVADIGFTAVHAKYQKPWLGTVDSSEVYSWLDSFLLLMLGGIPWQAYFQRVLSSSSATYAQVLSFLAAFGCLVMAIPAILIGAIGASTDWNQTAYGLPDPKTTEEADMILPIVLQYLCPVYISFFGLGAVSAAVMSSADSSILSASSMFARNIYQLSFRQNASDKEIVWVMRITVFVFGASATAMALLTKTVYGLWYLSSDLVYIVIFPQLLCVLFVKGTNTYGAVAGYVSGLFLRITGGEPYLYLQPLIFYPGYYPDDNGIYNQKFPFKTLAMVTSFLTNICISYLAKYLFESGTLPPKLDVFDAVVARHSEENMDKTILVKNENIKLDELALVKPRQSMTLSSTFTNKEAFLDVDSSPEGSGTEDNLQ

| SMILES | CHT activity remaining % of control (stronger effect = lower value) |
| --- | --- |
| Cc1[nH]c2ccccc2c1C(=O)CN1CCCC(C)C1 (stereo unspecified) | 60.9% (active) |
| COc1ccc(NC(=O)c2sc(N)nc2-c2ccccc2)cc1 | 53.4% (active) |
| CC(=O)c1ccc(Oc2cc(C)nc(-n3nc(C)cc3C)n2)cc1 | inactive |
| CCCCCn1c(=O)[nH]c2cc(C(=O)NCCCN3CCCCC3C)ccc2c1=O (stereo unspecified) | 35.4% (active) |
| CCN(CC(=O)NCc1ccc(Cl)cc1)C(=O)CSc1ccccc1 | inactive |
| O=C(NCCc1ccc2c(c1)OCCO2)c1cc2ccccc2o1 | 42.2% (active) |
| Nc1cc(N2CCCCCC2)c2nonc2c1[N+](=O)[O-] | 68.5% (active) |
| CC(C)n1c(=S)[nH]c2cc(C(F)(F)F)ccc21 | 59.3% (active) |
| OC1CN=C2Sc3ccccc3N2C1 (stereo unspecified) | 46.2% (active) |
| Cc1ccc2c(C)c(C(=O)N3CCC(N4CCC(C(=O)NC5CC5)CC4)CC3)oc2c1 | 61.6% (active) |
| CCC(C)c1ccc(NC(=S)NCc2ccccn2)cc1 (stereo unspecified) | 45.6% (active) |
| CC(Oc1ccc2ccccc2c1)C(=O)NNC(=S)NC(=O)c1ccco1 (stereo unspecified) | 67% (active) |
| O=c1c2ccccc2nnn1CSc1nc2sc3c(c2c(=O)n1CC1CCCO1)CCC3 (stereo unspecified) | 24% (active) |
| Cc1ccc(CS(=O)(=O)c2ncc(Cl)c(C(=O)Nc3nnc(C)s3)n2)cc1 | 25.2% (active) |
| CC(C)(C)C(=O)/C(C#N)=C/c1ccc(O)cc1 | 68.6% (active) |
| O=C(Cn1ncc2c3ccccc3n(Cc3ccccc3)c2c1=O)NCCCN1CCOCC1 | 32.8% (active) |
| CCc1cc2c(N3CCN(c4nnc(CC)s4)CC3)ncnc2s1 | 67.1% (active) |
| C/C(=N\NC(N)=S)c1cccnc1 | inactive |
| CC(C)(C)c1ccc(C(=O)CSc2ncn[nH]2)cc1 | 42.8% (active) |
| Cc1oc2cc([N+](=O)[O-])c(O)c([N+](=O)[O-])c2c1C(=O)c1ccc(Br)cc1 | inactive |
| CCC(Oc1ccccc1C)C(=O)Nc1ccc(S(=O)(=O)Nc2cc(C)on2)cc1 (stereo unspecified) | 46.2% (active) |

| SMILES | CHT activity remaining % of control (stronger effect = lower value) |
| --- | --- |
| O=[N+]([O-])c1ccccc1Nc1ccc(O)cc1 | 42.1% (active) |
| CN(CCC#N)c1ncnc2scc(-c3ccccc3)c12 | 50.5% (active) |
| N#Cc1ccc(C(=O)Nc2cccc3cccnc23)c(F)c1 | inactive |
| O=C(/C=C/c1cn(-c2ccccc2)nc1-c1ccc2c(c1)OCCO2)NCCCN1CCOCC1 | 26.1% (active) |
| Cc1ccc(C(=O)N/C(=C/C=C/c2ccccc2)C(=O)NCc2ccco2)cc1 | 47.3% (active) |
| O=C(Nc1nonc1-c1ccc(Cl)cc1)c1ccco1 | 68.2% (active) |
| O=C(Cn1nc(C(F)(F)F)c2c1CCC2)NCc1ccc(F)cc1 | 63.8% (active) |
| COCCNc1nc(-n2nc(C)cc2C)nc2sc3c(c12)CCCC3 | 71.2% (active) |
| CCc1ccccc1N1CN(Cc2ccco2)CNC1=S | inactive |
| COc1ccc2c(c1)OC(O)(C(F)(F)C(F)F)CC2=O (stereo unspecified) | 25.8% (active) |
| COc1cc2ccccc2cc1C(=O)Nc1ccc(S(=O)(=O)Nc2cc(C)on2)cc1 | 49.4% (active) |
| COc1nc(OC)nc(N(C)CCO)n1 | inactive |
| CCOc1ccccc1Nc1ccc2nonc2c1[N+](=O)[O-] | 33.1% (active) |
| COc1ccc(C(=O)NC(C)c2nccs2)cc1OC1CCN(C(C)C)CC1 (stereo unspecified) | 22.1% (active) |
| COC(=O)C(C(=O)Nc1cccc(Cl)c1C)C1CCCC1 (stereo unspecified) | inactive |
| Cc1ccc(SC(CC(=O)c2ccc(C(C)(C)C)cc2)C(=O)O)cc1 (stereo unspecified) | 42% (active) |
| O=C(c1c(F)cccc1Cl)N1CCN(S(=O)(=O)c2ccc3c(c2)OCCCO3)CC1 | inactive |
| Cc1oc2c(F)c(F)c(F)c(F)c2c1S(=O)(=O)Nc1cccc(C(F)(F)F)c1 | 57.3% (active) |
| COc1ccc(C(=O)NC(=S)NNC(=O)CCc2ccccc2)cc1 | 66.3% (active) |
| CCC(=O)Nc1nnc(S(=O)(=O)N(CC(C)C)c2ccccc2)s1 | inactive |
| O=C(Nc1ccccc1C(=O)NCCCn1ccnc1)c1ccc(Cl)cc1Cl | 52.6% (active) |

| SMILES | CHT activity remaining % of control (stronger effect = lower value) |
| --- | --- |
| CCCCOc1ccc(Cl)cc1CSc1nncn1N | inactive |
| CCN(Cc1ccccc1)S(=O)(=O)c1cc(C(=O)O)ccc1OC | 58.7% (active) |
| O=C(NCCCn1ccnc1)C(=O)c1cn(CC(=O)N2CCCCCC2)c2ccccc12 | 59.8% (active) |
| CCN(CC)CCC(c1ccc2c(c1)OCO2)c1c(OC)cc(OC)c2c(-c3ccccc3)cc(=O)oc12 (stereo unspecified) | 70.5% (active) |
| CC1CCN(CCCNC(=O)CN2C(=O)CSc3ccc(S(=O)(=O)N4CCCCC4)cc32)CC1 | 53.6% (active) |
| O=C(Nc1ccc(F)c(Cl)c1)C1CCN(S(=O)(=O)c2cccnc2)CC1 | 38.1% (active) |
| CC(C(=O)NC1CCS(=O)(=O)C1)N1C(=O)/C(=C/c2ccc(Cl)cc2)SC1=S (stereo unspecified) | 69.7% (active) |
| O=C(C1CCN(S(=O)(=O)c2ccc(Br)s2)CC1)N1CCN(c2ccccc2)CC1 | 41.8% (active) |
| CCc1nc(C)cn1S(=O)(=O)c1cc([N+](=O)[O-])ccc1Cl | inactive |
| O=C1c2cccc3cccc(c23)C(=O)N1CCCCCc1n[nH]c(=S)o1 | inactive |
| CCN(CC)Cc1c(C(=O)N/N=C/c2cccc(OCc3ccc(F)cc3)c2)nnn1-c1nonc1N | inactive |
| CCCCCn1c(=O)c(C(=O)OCC)c(Cl)c2ccccc21 | 45.3% (active) |
| Cc1cccc(N(C)C(=O)CN2C(=O)COc3ccc(S(=O)(=O)N4CCCCCC4)cc32)c1 | 56.8% (active) |
| O=C(O/N=C(/c1ccccc1)c1ccncc1)c1ccccc1[N+](=O)[O-] | 60.1% (active) |
| CCS(=O)(=O)C1=NSC2=NC(=O)/C(=C\c3ccc(OS(=O)(=O)c4ccccc4)cc3)C(=N)N21 | 53.4% (active) |
| Cc1ccccc1-n1c(C)cc(/C=N/NC(=O)c2ccc(CN3CCOCC3)cc2)c1C | 69.4% (active) |
| CCOC(=O)N1CCN(C(=O)c2ccc(CN(c3ccc(C)c(C)c3)S(C)(=O)=O)cc2)CC1 | inactive |
| COc1ccc(C(CNC(=O)c2cccc(NS(=O)(=O)c3ccc(C)c(F)c3)c2)N2CCCC2)cc1 (stereo unspecified) | 38.4% (active) |
| O=C(CCCN1C(=O)CSc2ncccc21)N1CCN(c2cccc(C(F)(F)F)c2)CC1 | 42.1% (active) |
